Tests used:
Test in all cases: DAPPL (digital affinity profiling via proximity ligation, sequencing); 10 mM Tris-HCl pH 7.5, 50 mM NaCl, 1 mM DTT, 4% glycerol, room temperature, 30 min; GST-TFs on glutathione beads, 16-mer random dsDNA library, 0.1% formaldehyde crosslink after washing; high values mean tight binding
Conditions in all cases: protein: recombinant; tags: N-terminal GST; dsDNA, one strand shown
ELK1 = biological target: T1, ELK1 (Homo sapiens, UniProt P19419 1-428)
T1 sequence: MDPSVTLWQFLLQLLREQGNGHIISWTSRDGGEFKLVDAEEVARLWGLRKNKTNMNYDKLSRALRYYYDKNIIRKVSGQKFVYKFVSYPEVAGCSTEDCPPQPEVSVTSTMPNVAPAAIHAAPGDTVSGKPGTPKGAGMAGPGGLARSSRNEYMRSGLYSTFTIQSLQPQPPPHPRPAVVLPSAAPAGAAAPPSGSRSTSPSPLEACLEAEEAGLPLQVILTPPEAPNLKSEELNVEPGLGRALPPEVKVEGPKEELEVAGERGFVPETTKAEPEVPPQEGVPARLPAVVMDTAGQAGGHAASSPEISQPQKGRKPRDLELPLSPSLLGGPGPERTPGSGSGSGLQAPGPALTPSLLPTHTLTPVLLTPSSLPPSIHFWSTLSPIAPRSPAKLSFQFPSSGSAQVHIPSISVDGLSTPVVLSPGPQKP
Outline: (§1)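 The binding signal reported is, for every hexamer, its read frequency for a factor over its read frequency for the tag-only sample. Reads came from pools of yeast-expressed, GST-fused human transcription factors on glutathione beads, barcoded with DNA and mixed with that sample, which were incubated with 200 nmole of a random double-stranded 16-mer DNA library in Tris/NaCl/DTT/glycerol buffer at room temperature for 30 min. After washing, the pools were crosslinked with 0.1% formaldehyde, proximity-ligated with BsaI/T4 ligase for 1 h at 37 °C, PCR-amplified and sequenced on an Illumina NextSeq500.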

GABPA = biological target: T2, GABPA (Homo sapiens, UniProt Q06546 1-454)
T2 sequence: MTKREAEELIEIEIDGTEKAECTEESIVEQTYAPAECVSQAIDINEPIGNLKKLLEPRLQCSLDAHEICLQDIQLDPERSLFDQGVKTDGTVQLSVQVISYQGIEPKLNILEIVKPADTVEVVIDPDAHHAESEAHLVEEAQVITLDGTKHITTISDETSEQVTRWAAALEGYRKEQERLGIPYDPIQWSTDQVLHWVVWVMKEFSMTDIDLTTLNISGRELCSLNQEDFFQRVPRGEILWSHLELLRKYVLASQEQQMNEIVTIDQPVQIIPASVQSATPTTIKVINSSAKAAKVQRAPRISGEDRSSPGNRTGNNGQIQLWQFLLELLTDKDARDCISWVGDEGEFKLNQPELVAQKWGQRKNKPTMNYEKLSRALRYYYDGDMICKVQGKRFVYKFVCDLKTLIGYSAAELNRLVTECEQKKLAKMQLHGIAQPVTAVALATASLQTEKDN
Outline: as §1

ERG = biological target: T3, ERG (Homo sapiens, UniProt P11308 1-479)
T3 sequence: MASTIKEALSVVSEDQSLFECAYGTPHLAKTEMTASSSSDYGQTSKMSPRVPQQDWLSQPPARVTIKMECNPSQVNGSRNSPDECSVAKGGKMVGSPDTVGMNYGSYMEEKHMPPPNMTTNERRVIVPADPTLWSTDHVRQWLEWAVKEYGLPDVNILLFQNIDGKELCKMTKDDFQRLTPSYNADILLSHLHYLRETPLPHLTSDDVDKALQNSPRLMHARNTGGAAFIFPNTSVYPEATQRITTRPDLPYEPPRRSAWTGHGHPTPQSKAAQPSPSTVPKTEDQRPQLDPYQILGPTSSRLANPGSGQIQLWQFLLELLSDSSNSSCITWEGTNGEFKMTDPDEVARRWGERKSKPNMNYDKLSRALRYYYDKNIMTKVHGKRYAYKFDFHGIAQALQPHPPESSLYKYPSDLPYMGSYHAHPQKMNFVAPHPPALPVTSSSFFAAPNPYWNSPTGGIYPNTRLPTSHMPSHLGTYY
Outline: as §1

ELF1 = ELF1 (Homo sapiens, UniProt P32519 1-619)
Chain of ELF1 (P32519 whole entry): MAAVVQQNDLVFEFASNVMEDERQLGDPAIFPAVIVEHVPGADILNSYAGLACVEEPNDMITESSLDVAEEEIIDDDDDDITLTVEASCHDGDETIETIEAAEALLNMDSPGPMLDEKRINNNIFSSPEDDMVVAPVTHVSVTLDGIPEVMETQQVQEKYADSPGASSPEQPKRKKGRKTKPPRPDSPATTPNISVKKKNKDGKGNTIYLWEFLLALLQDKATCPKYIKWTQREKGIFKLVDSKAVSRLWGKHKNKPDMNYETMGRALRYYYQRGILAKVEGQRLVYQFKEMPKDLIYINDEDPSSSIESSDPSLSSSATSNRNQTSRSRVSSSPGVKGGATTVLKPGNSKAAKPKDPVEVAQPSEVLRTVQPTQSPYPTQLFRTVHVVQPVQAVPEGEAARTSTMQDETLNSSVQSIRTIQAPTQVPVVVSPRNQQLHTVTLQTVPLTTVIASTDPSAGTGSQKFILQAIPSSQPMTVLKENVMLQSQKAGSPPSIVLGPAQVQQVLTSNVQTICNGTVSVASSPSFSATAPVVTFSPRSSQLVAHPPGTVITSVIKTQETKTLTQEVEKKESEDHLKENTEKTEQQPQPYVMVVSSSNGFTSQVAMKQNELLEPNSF
Outline: as §1

EHF = biological target: T4, EHF (Homo sapiens, UniProt Q9NZC4 1-300)
T4 sequence: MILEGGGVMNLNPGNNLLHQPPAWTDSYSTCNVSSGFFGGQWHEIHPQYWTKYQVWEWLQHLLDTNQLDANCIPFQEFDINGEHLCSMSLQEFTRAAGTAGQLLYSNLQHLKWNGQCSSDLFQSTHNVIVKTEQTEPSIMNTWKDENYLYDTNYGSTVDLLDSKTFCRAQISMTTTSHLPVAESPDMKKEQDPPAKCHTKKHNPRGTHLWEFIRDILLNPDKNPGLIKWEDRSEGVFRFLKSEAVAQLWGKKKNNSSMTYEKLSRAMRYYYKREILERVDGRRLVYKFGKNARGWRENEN
Outline: as §1

SPIB = SPIB (Homo sapiens, UniProt Q01892 1-262)
Chain of SPIB (Q01892 whole entry): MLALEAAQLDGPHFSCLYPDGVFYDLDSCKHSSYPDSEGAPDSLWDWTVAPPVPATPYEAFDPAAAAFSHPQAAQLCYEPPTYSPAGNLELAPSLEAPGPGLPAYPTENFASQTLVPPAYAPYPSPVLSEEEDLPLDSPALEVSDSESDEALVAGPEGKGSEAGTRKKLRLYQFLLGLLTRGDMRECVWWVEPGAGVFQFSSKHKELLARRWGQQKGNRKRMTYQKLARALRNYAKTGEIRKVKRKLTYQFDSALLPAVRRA
Outline: as §1

FEV = biological target: T5, FEV (Homo sapiens, UniProt Q99581 1-238)
T5 sequence: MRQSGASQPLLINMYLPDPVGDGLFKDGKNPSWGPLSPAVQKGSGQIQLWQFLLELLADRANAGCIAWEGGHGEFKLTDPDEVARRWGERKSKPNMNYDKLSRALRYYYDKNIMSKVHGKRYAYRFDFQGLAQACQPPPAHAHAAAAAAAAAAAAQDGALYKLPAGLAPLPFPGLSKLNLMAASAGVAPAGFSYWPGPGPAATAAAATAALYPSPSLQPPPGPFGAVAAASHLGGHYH
Outline: as §1

ETV5 = ETV5 (Homo sapiens, UniProt P41161 1-510)
Chain of ETV5 (P41161 whole entry): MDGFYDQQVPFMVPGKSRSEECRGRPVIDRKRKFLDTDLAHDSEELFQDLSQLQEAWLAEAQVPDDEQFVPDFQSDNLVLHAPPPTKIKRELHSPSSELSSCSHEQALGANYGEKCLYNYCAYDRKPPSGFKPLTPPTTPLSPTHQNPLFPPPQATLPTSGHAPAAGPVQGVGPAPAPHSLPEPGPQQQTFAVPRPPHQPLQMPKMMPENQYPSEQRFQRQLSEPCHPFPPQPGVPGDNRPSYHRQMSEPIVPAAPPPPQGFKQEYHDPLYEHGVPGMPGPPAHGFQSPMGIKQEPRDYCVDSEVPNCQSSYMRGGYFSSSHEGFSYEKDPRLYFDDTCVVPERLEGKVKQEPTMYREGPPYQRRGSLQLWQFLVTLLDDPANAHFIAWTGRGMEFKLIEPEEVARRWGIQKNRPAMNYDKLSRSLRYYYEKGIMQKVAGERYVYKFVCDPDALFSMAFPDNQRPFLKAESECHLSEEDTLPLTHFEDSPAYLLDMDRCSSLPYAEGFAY
Outline: as §1

ELF4 = ELF4 (Homo sapiens, UniProt Q99607 1-663)
Chain of ELF4 (Q99607 whole entry): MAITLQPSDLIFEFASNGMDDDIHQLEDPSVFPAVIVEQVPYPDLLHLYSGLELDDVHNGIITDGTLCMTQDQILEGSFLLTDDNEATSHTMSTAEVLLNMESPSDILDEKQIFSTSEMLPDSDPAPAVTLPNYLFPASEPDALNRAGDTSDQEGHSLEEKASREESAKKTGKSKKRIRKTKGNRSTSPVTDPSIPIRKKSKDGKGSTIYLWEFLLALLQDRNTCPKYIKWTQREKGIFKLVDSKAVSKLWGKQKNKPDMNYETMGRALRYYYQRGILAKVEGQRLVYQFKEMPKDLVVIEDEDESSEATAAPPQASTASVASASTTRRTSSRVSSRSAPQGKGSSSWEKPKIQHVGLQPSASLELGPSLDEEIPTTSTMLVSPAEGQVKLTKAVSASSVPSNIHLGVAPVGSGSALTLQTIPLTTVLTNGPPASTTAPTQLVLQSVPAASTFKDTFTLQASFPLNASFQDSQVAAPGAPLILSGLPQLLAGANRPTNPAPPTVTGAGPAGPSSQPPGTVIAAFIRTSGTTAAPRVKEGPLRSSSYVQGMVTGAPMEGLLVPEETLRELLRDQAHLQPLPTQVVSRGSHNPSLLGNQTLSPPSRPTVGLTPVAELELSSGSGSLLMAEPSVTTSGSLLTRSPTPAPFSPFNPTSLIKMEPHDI
Outline: as §1

ELK4 = biological target: T6, ELK4 (Homo sapiens, UniProt P28324-2 1-405)
T6 sequence: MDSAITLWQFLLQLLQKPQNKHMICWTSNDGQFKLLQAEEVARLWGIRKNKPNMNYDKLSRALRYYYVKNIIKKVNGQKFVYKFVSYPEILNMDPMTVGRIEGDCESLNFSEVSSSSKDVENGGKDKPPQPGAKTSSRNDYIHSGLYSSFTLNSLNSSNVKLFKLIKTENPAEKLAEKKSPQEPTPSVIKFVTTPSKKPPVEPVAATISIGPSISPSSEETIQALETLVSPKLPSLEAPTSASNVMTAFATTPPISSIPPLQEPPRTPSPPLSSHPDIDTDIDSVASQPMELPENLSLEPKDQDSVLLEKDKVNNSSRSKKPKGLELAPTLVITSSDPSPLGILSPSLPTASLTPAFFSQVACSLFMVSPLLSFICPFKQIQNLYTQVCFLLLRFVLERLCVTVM
Outline: as §1

GGTAAA
binding signal (ELK1): 1.1 fold enrichment (6-mer frequency, TF over GST control)
binding signal (GABPA): 1.07 fold enrichment (6-mer frequency, TF over GST control)
binding signal (ERG): 1.04 fold enrichment (6-mer frequency, TF over GST control)
binding signal (ELF1): 1.08 fold enrichment (6-mer frequency, TF over GST control)
binding signal (EHF): 1.05 fold enrichment (6-mer frequency, TF over GST control)
binding signal (SPIB): 1.08 fold enrichment (6-mer frequency, TF over GST control)
binding signal (FEV): 1.02 fold enrichment (6-mer frequency, TF over GST control)
binding signal (ETV5): 1.06 fold enrichment (6-mer frequency, TF over GST control)
binding signal (ELF4): 1.04 fold enrichment (6-mer frequency, TF over GST control)
binding signal (ELK4): 1.11 fold enrichment (6-mer frequency, TF over GST control)

— paper PMC7862700, “An all-to-all approach to the identification of sequence-specific readers for epigenetic DNA modifications on cytosine”
